Data published in PubChem BioAssay.
Activity calls are given as the source filed them. Cut-off read from the data, not from the text of the source: active = fold change permeability below about 0.7 or above about 1.3; inactive = in between.

Assay: compounds altering in vitro BBB leakiness – cell-based, FITC-avidin fluorescence, HTS, primary screen (AID 1963498); note: test concentration not given here
Conditions: brain endothelial barrier, actives lie on both sides

| Compound | fold change permeability |
| --- | --- |
| NC(=O)c1cn(Cc2c(F)cccc2F)nn1 | 0.9 (inactive) |
| CNc1cc(NS(=O)(=O)c2ccc(N)cc2)nc(NC)n1 | 0.7 (active) |
| C[C@H](NCCc1ccc(O)cc1)[C@H](O)c1ccc(O)cc1 | 0.7 (active) |
| CNC(=O)c1c(F)cccc1Nc1nc(Nc2cc3c(cc2OC)CCN3C(=O)CN(C)C)nc2[nH]ccc12 | 1.6 (active) |
| CC(C)(C)c1ccc(CN2CCN(C(c3ccccc3)c3ccc(Cl)cc3)CC2)cc1 (stereo not given) | 1.6 (active) |
| CN1CCN(C(c2ccccc2)c2ccc(Cl)cc2)CC1 (stereo not given) | 1.7 (active) |
| O=C1NC(=O)c2c1c(-c1ccccc1)cc1[nH]c3ccc(O)cc3c21 | 0.7 (active) |
| Cc1cccc(-c2[nH]ncc2-c2ccc3ncccc3n2)n1 | 0.7 (active) |
| Nc1ncnc2c1nc(Br)n2C1OC2COP(=O)(O)O[C@@H]2C1O (stereo not given in full) | 1 (inactive) |
| O=C1c2ccccc2C(=O)c2c(NCCc3ccc(O)cc3)ccc(NCCc3ccc(O)cc3)c21 | 1.1 (inactive) |
| O=C1NCC2(CCN(CCc3ccccc3)CC2)O1 | 1 (inactive) |
| Nc1nc(Cl)nc2c1ncn2[C@@H]1O[C@H](CO)[C@@H](O)[C@H]1O | 0.9 (inactive) |
| Cc1ccccc1/C=C/C1=NCCN1 | 0.7 (active) |
| CN(C)CC(O)Cn1c2ccc(Br)cc2c2cc(Br)ccc21 (stereo not given) | 1.5 (active) |
| O[Si](CCCN1CCCCC1)(c1ccc(F)cc1)C1CCCCC1 (stereo not given) | 1.4 (active) |
| C[N+](C)(C)CCO | 1 (inactive) |
| NCCCCN | 0.9 (inactive) |
| COc1ccccc1-c1cc(Nc2cccc(CS(N)(=O)=O)c2)ncn1 | 0.9 (inactive) |
| O=C(CCc1ccc(O)cc1)c1c(O)cc(O)cc1O | 1 (inactive) |
| Nc1ccn([C@@H]2O[C@H](CO)[C@@H](O)[C@@H]2O)c(=O)n1 | 1 (inactive) |

| Compound | fold change permeability |
| --- | --- |
| O=C(O)CCC(C(=O)O)N1C(=O)c2ccccc2C1=O (stereo not given) | 1 (inactive) |
| Cc1nc2c([nH]1)c(=O)n(C)c(=O)n2Cc1ccco1 | 0.7 (active) |
| C[C@H](NC[C@H](O)CP(=O)(O)Cc1ccccc1)c1ccc(Cl)c(Cl)c1 | 1.1 (inactive) |
| O=C(Cc1ccccc1)Nc1nnc(CCSCCc2nnc(NC(=O)Cc3ccccc3)s2)s1 | 1.5 (active) |
| O=c1[nH]c2cc(Cl)ccc2c(O)c1-c1cccc(Oc2ccccc2)c1 | 1.4 (active) |
| C[C@@H](CN1CCC(Cc2ccccc2)CC1)[C@@H](O)c1ccc(O)cc1 | 1.3 (active) |
| CCCCCCCCCC(=O)N[C@H](CN1CCOCC1)[C@H](O)c1ccccc1 | 0.9 (inactive) |
| O=C(O)CN(CCOCCOCCN(CC(=O)O)CC(=O)O)CC(=O)O | 0.8 (inactive) |
| C[N+](C)(C)CC=O | 1.1 (inactive) |
| CN1CCc2cccc3c2[C@H]1Cc1ccc(O)c(O)c1-3 | 1 (inactive) |
| CNS(=O)(=O)CCc1ccc2[nH]cc(C3CCN(C)CC3)c2c1 | 1 (inactive) |
| CCC(=O)NS(=O)(=O)c1ccc(-c2c(-c3ccccc3)noc2C)cc1 | 0.9 (inactive) |
| C=CCN1CCc2cc(O)c(O)cc2C(c2ccccc2)C1 (stereo not given) | 0.7 (active) |
| Cn1c(=O)c2c(nc(/C=C/c3cccc(Cl)c3)n2C)n(C)c1=O | 1.6 (active) |
| O=C(CCCCCN1CCN(c2ccccc2-c2ccccc2)CC1)NC1CCCc2ccccc21 (stereo not given) | 1.1 (inactive) |
| COc1cc(/C=C(\C#N)C(=O)Nc2nnc(C(F)(F)F)s2)ccc1OCc1ccc(C(F)(F)F)cc1C(F)(F)F | 1.5 (active) |
| c1ccc2c(c1)CCC[C@H]2Nc1nc2ccccc2[nH]1 | 1.3 (active) |
| O=C(COc1ccc(Cl)cc1)NC1CCC(NC(=O)COc2ccc(Cl)cc2)CC1 (stereo not given) | 0.9 (inactive) |
| O=c1c2ccccc2nc2n1CCc1c-2[nH]c2ccccc12 | 1.8 (active) |
| CC(=O)[C@@]1(O)CC[C@H]2[C@@H]3CCC4=CC(=O)CC[C@]4(C)[C@H]3CC[C@@]21C | 1 (inactive) |
